# Over roughly 25,000 sequences, “ln(normalized median fluorescence intensity)” has its median near 9.7; the highest 2% begin near 11. This is one part of a sample in which the highest values are shown more often than they occur.
# Test system: PfAP2-HC AP2 domain (GST-tagged)
# Assay: gcPBM binding intensity (ln(normalized median fluorescence intensity)); higher = stronger DNA binding
# In short: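 GST-tagged P. falciparum DNA-binding domains produced in E. coli were incubated for 1 h on an Agilent 4 × 180k array of primer-extended double-stranded 36-bp intergenic genomic probes with negative controls. Binding intensity is the highest Masliner-normalised natural-log median intensity across replicate spots of either probe orientation, with bound protein detected by Alexa488 anti-GST antibody at 488 nm.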
row,Sequence,gcPBM binding intensity (ln)
1,ATCCATTATTTTTGTTGTACGGGTAACTTTAAAAAG [XGTACX_site2226],9.5
2,CACACCACCAACAAAAGTACATACATATATATATAT [XGTACX_site5781],9.82
3,CTTTGTGTTAAAAGTAGTACACCAAAAATATGACTT [XGTACX_site622],9.55
4,TATATATAGAAACACACACACACATATATATATATA [CACACA_site4116],10.3
5,AAAAAAAAAAAAAACACACACACACGCATACAAAAT [CACACA_site6794],10.6
6,TATCTCATAGTATACACACACACACCCACCCATATA [CACACA_site1739],10.7
7,AGAAGGTAAAAACACACACACACATACAAAAAAAAA [CACACA_site3767],10.7
8,AACATTATAAGACACACACACACATATATAAATATA [CACACA_site6622],11.2
9,ATCAAATAGAGACACACACACCTAAACATAAAAGAA [CACACA_site7321],10.6
10,AAAAAACAAAAAAAAAAAAAAATAATACAATATAAT [CACACA_negctrl_site1630],9.56
11,TATACATACCCACCCACACACAAAAAAAAAAAAAAA [CACACA_site4632],10.2
12,CAATCAAAGAAACACACACACACCTAAACATAAAAG [CACACA_site2756],11.7
13,AAAATATATTAAGGCACACACATACAGATATATATA [CACACA_site5951],11.1
14,CGGTATTTTTTAATTTGTACGCATATACAATAATTA [XGTACX_site8603],9.54
15,TTTTTTATATATGTGTGTGTGTGTGTGTCAAGTTTA [GTGCAC_negctrl_site460],11.1
16,TATGGAATAAATTTATCCATACATCTTATAACATAT [XGTACX_negctrl_site500],9.63
17,GGATTTATTATATATACACACATACATATATATATA [CACACA_site8669],9.88
18,AAAAAACACGCACATACACACAAAAATGTTATAAAT [CACACA_site6188],10.2
19,CTAAAATACAGACACACACACACATATATATATATA [CACACA_site4150],11
20,TATATATACAGACACATACACACAAATAAAAAAACA [CACACA_site3413],10.3
21,ATGTTTTATATTTTTTTTTTGTTTGCTTGTTTCCTC [CACACA_negctrl_site870],9.57
22,AGATATAAGAAAAGCACACACACACTAGAAAAAAAA [CACACA_site5559],11
23,TTTATTAATAGACACACACACACACGCAAAATAAAA [CACACA_site6255],11.2

row,Sequence,gcPBM binding intensity (ln)
1,TTTTAAATTTAATTTACACACTTTTCATAGCATTGA [CACACA_site3794],9.61
2,TTAAAGCACCCATGCACACACACAAAGGAAAAGAAA [CACACA_site233],10.2
3,CAAGGAACCAGACACACACACATAAATGTATATATA [CACACA_site752],10.2
4,CACGCACGCACATACACACACATACACATATAAATA [CACACA_site6907],10.1
5,TAAAATATAAAACACACACACATATATATATATATT [CACACA_site224],10.3
6,AAAAAAGAAAAAAGGACACACATAAATATACACCCG [CACACA_site5590],10.2
7,AAAAAAAAAAAAAACACACACAACACCCATACCTTA [CACACA_site3621],11.2
8,TAACATATTATATATACATGCATACGTGAACTAATC [TGCATGCA_site888],9.72
9,TACATATTACTATTCAGTACATATTTTTTTTTCATT [XGTACX_site7468],9.81
10,AAGGATATAAAAAAACGTACGTACGATAATATAATT [XGTACX_site1292],9.86
11,ACCATATAAATAAACACACACACACGGATATAAATA [CACACA_site7157],10.6
12,AAAAGAAAAAGAAAAACACACATAAATATAAATATA [CACACA_site1879],10.2
13,TTAAGCCGCAATATGGGTACATAGGAAGAAGGGGAA [XGTACX_site8397],9.56
14,AAAGGATATGGACACACACACACATATATATATATA [CACACA_site8686],10.6
15,AATAAAAAAATAAAATGTACATACAAATAAATAAAT [XGTACX_site5153],9.9
16,ATATATATTATGTGTGTGCACTTTTGTTATTATTAT,10.2
17,AATGAACTCACGAGCACACACACACCGATATATATA [CACACA_site4710],11
18,TAAATATATAAATACACACACATACACAAAAAAAAA [CACACA_site5890],10.9
19,GATGATACGATTATCACACATTTATACTTTCTACAT [CACACA_site5669],9.85
20,TATTATATTTATTTATGTACACATATACTTAAATAA [XGTACX_site1355],9.69
21,AAAAAAAAATTAAAAACACACATATATATATATATA [CACACA_site1580],9.73
22,CACATATATACACATACACACACACCCATACACCCA [CACACA_site8505],11
23,TACAATTTATGACACACACACAATAATACCTATATA [CACACA_site6704],10.3

row,Sequence,gcPBM binding intensity (ln)
1,TTAACAAAGAAACACACACACACACCCAAAAAAAAA [CACACA_site516],10.6
2,AATTATATATTATAATGTACATATATATAACTATAC [XGTACX_site1865],9.67
3,TTTTAATATTTTAAGAGTACAGAAATATATAATATG [XGTACX_site4955],9.33
4,TATAAAATACTGTATCGATGGGGGAGGGCGCAGGGG [TGCATGCA_negctrl_site250],10.9
5,CATACACCCGGACACACACACACACCCATATATAAT [CACACA_site4494],10.5
6,TTATTTTTATTATTTTGTATATATATTTATAGAAAA [XGTACX_negctrl_site465],9.28
7,AAAAAAAAAAAACACACACACAAAATAAACAAACAA [CACACA_site2721],10.5
8,ACAAATAAATATTCGCGTACTTATATAATATTACGA [XGTACX_site6428],9.66
9,AAGTATTACAACCACACACACACCTATATATCATAG [CACACA_site7878],11
10,ATATGATTTCACAAGACACACACATACAAATTTATA [CACACA_site9296],10.1
11,AAGAAAAAAAAAATTACACACTGCGCAGATACACAA [CACACA_site1289],9.86
12,TAACATATCTTTAATACACACTTAAAAAAGTACTTA [CACACA_site4532],9.41
13,AACAAAATAAGACACACACACAAATGTACCTATATA [CACACA_site7189],10.4
14,AATAAGCTCACGTGTCGTACATTTTTTAAAACAACC [XGTACX_site4707],9.78
15,TGGGATAGATCATTTACACACACAAAAAAAAAAAAA [CACACA_site2140],9.89
16,ATAAAACAAAAATATAAACACACATACATTGGTTTT [CACACA_site8809],10.1
17,AATACATACAGACACACACACACATATAAATAAATA [CACACA_site7642],11.6
18,TGTGCCCAAAATTATGCACACACCTAAAATTAATTT [CACACA_site2914],9.85
19,AAGGATATAACATACACACACACACCGATATATATA [CACACA_site6136],10.6
20,CACACGCACGGACACACACACAAAAAAAAAAAGAAA [CACACA_site6378],10.3
21,AAAGCACCCATGCACACACACAAAGGAAAAGAAAAA [CACACA_site6249],10.3
22,TACATACATACATACACACACACATATATATATATA [CACACA_site42],10.2
23,TATATATTTTTATGTGTGCACTGTTTCATAAAAGAA,9.61

row,Sequence,gcPBM binding intensity (ln)
1,ATCTTTTATATATTCACACATAAAATTATACAGATA [CACACA_site5277],9.46
2,AAATAAATTAAAATAAATTAAATTAAATTAGCATTA [GTGCAC_negctrl_site531],9.52
3,AAAAAAAAAAAACACACACACACACTAATACATACA [CACACA_site8135],10.6
4,ATTATAGACACGCGCACACACAACAAAAAAAAAAAA [CACACA_site9180],11.3
5,AAAAAAAATAATTTGCGTACATAAAAATTTATAGGA [XGTACX_site3016],9.58
6,TTAAACAATTTAGACATACACACAAAAATAATATTA [CACACA_site385],9.87
7,TTAACAAATAAACACACACACACACCCAAAAAAAAA [CACACA_site8068],11.1
8,TTATGGTATAAAAAAATACACACTTATATATATTCT [CACACA_site488],9.72
9,AAATAAATACTAGGCACACACACATATATATATATA [CACACA_site2079],11
10,AATATAAATAAACACACACACATATATATATATATT [CACACA_site2906],11
11,ATCAAATAATAGCAAACACACAAAAAATAAAAAAAA [CACACA_site4146],9.93
12,TAGATACATAAAAGTGGTACATATATATATATATAT [XGTACX_site6263],9.85
13,TACAAAATGGGGAACACACACATATATAAATAAATA [CACACA_site7751],11.1
14,AAAAAGAAAAAACTTACACACATATATACACCCATG [CACACA_site8079],11.3
15,AAAACATACATATATACACACATATATATATATATA [CACACA_site1852],10.3
16,TAAACATTTTTGCACGCACACAAAAAAAAAATAAAA [CACACA_site167],10.3
17,GGATATTCATTAACCACACACACAAAAAAAATAAAA [CACACA_site3800],11.2
18,TACATCTGTAATGTGTGTACATATATGTATATATTT [XGTACX_site1805],9.87
19,ATATATGGGGCGCAGGAAAAGAGTTTTGGAAATAAA [CACACA_negctrl_site1265],9.63
20,AACATACATAAACACACACACACACCCACAGAGACA [CACACA_site4430],11
21,AAGAAAAACTTTACGTGTACCAAACATCCTGCCAAC [XGTACX_site598],9.91
22,ATTATACACCCGCGCACACACAACAAAAAAAAAAAA [CACACA_site5871],11.1
